In the library only some 11% were active in any assay of this set; here they are far more common.
ALDH1A1 block: ALDH1A1 (human) enzyme inhibition; P00352; Purified ALDH1A1, NADH fluorescence, propionaldehyde substrate; Potency, µM (doses to about 75.3 µM), for inactives: at the highest dose activity, negative = inhibition, usual class: inhibitors; hit rate 7.3% among 220,000; AID 1030; active = well fitted inhibition curve with a large enough effect, not every such curve was filed as active; inconclusive = small, poorly fitted or top-dose-only effect, or another doubt; inactive = no such curve, though single readings can be large or run the other way;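 also: potency is read from the fitted curve at half-maximal effect; plate controls were no enzyme wells and a reference inhibitor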
Target sequence (P00352 whole entry, looked up): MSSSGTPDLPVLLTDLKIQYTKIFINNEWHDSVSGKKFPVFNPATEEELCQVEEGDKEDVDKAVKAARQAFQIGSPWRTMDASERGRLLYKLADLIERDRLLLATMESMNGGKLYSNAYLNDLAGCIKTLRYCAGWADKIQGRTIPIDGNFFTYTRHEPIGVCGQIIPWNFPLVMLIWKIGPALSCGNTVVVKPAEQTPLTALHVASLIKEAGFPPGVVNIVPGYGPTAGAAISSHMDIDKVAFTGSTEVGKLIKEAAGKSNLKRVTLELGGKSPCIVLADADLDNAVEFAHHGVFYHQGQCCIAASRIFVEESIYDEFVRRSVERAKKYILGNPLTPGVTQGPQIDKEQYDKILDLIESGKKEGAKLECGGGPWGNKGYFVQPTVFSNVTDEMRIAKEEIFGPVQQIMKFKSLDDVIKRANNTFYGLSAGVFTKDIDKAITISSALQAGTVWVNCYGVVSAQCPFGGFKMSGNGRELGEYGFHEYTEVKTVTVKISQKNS
HPGD inh: inhibitors of human 15-hydroxyprostaglandin dehydrogenase (HPGD) | P15428 | purified HPGD, NADH fluorescence kinetic, PGE2 substrate | Potency, µM, for inactives: at the highest dose activity change, negative = inhibition, actives largely listed as inhibitors | hit rate 4.3% among 150,000 | AID 894; active = well fitted inhibition curve with a large enough effect, not every such curve was filed as active; inconclusive = small, poorly fitted or top-dose-only effect, or another doubt; inactive = no such curve, though single readings can be large or run the other way; also: potency is read from the fitted curve at half-maximal effect; % is scaled to controls: 0 for no effect and ±100 for the full control effect
Target sequence (P15428 whole entry, looked up): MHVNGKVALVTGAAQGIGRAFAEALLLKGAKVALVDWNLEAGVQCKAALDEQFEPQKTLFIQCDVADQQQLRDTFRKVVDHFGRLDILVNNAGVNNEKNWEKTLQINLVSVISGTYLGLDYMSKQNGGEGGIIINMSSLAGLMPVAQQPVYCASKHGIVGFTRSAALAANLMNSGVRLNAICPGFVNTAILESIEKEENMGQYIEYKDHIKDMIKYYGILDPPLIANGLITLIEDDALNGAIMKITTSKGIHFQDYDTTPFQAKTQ
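NADH formation kinetics: reaction with 30 uM PGE2 and 1 mM NAD+ (final), 20 nM enzyme, Tris-HCl pH 8 with Tween 20, after 15 min compound preincubation at room temperature. Fluorescence change, last versus first of five reads.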
GoLoco inh red: RGS12 GoLoco-Gai1 interaction inhibition. P63096. Gai1:RGS12 GoLoco peptide FP, rhodamine, 10 min. Potency, µM (highest dose often 61.6 µM), for inactives: at the top dose activity, negative = inhibition, usual class: inhibitors. hit rate 0.44% among 230,000. AID 880; active = well fitted inhibition curve with a large enough effect, not every such curve was filed as active; inactive = no such curve, though single readings can be large or run the other way; also: potency is read from the fitted curve at half-maximal effect; % is scaled to controls: 0 for no effect and ±100 for the full control effect; nearly all actives have a fitted effect of over 30% in size
HTT cytoprotect: Huntington cell model cytoprotection by ATP luminescence; PC12 HTT-Q103 induced, cytoprotection, ATP luminescence, 40 h; Potency, µM (doses to about 56.4 µM), without a hit: cytoprotection (ATP increase), most hits filed as activators; hit rate 0.14% among 230,000; also: potency is read from the fitted curve at half-maximal effect; % of control where 0% means no effect; nearly all actives have a fitted effect of over 45% in size
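Quantitative HTS on tebufenozide-induced (100 nM) PC12 cells expressing HTTQ103 exon 1–GFP; compounds tested as a concentration series; survival measured via cellular ATP.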
PNC assembly inh: inhibitors of perinucleolar compartment assembly | hit rate 3.1% among 140,000 | PC3M PTB-GFP, PNC prevalence imaging, 16 h; active compounds read low | activity change (PNC), negative = inhibition, % at 10 µM;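 active = readout at or below -70, meaning at least 70% loss of cells showing the perinucleolar compartment, a nuclear body marking cancer cells; inconclusive = readout between -30 and a set limit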;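 also: plate controls were DMSO wells for no effect and camptothecin positive control wells for full effect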
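PC3M cells stably expressing PTB-GFP, 750–1000 cells/well, treated 16 h at 37 °C with compound (23 nl of library stock), in duplicate. After paraformaldehyde fixation and Hoechst stain, imaged at 20x; PNC prevalence scored by image analysis.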
HttQ103 aggreg: mutant huntingtin aggregation inhibition; PC12 HttQ103-GFP aggregates, Acumen cytometry, 40 h; Potency, µM (series often up to 46.1 µM), inactives show at the highest dose activity change, negative = inhibition, usual class: inhibitors; hit rate 1.1% among 220,000; AID 1688; also: potency is read from the fitted curve at half-maximal effect; % is scaled to controls: 0 for no effect and ±100 for the full control effect; nearly all actives have a fitted effect of over 60% in size
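Inducible Q103 Huntingtin exon 1–GFP PC12 line, 1500 cells/well in phenol red free DMEM with 5% equine and 5% calf serum. Tebufenozide 100 nM induced expression; compounds titrated; aggregates quantified by cytometry.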
Active calls of the source: *; [ ] = another dose, or the depositor's remark. Unless noted, calls follow the shape of the dose curve; as a rule, active = well fitted curve in the direction sought with a large enough effect; inconclusive = small, poorly fitted or top-dose-only effect, or another doubt; inactive = no such curve, though single readings can be large; an effect the other way counts as inactive or inconclusive.

Results for COc1c(F)c(F)c(C(=O)Nc2ccc(-c3nc4ccccc4[nH]3)cc2)c(F)c1F ?
ALDH1A1 block: inconclusive; GoLoco inh red: 5%; HttQ103 aggreg: 6%

How did COC(=O)c1cc(NC(=O)Cc2ccc(OC)cc2)cc(C(=O)OC)c1 do in these assays?
ALDH1A1 block: 0.89µM*; HPGD inh: -15%; GoLoco inh red: -6%; HTT cytoprotect: -2%; PNC assembly inh: -9; HttQ103 aggreg: 13%

Results for S=C(Nc1ccccc1Cl)Nc1ccc(Cl)cc1Cl ?
ALDH1A1 block: inconclusive; HPGD inh: -25%; GoLoco inh red: 0%; HTT cytoprotect: -1%; PNC assembly inh: 4; HttQ103 aggreg: 13%

What do the screens show for `CCCCCCCCCCCCCCCCCCNC(=O)OC[C@@H](COP(=O)([O-])OCC[n+]1ccsc1)OC`?
HTT cytoprotect: 43%[1.9 µM]

How did CC(=O)N[C@H]1C(O[C@@H]2O[C@H](C[C@@H](O)[C@H]3O[C@@H](N4CCC(=O)NC4=O)[C@H](O)[C@@H]3O)[C@H](O)[C@H](O)[C@H]2NC(=O)/C=C/CCCCCCCCCCC(C)C)OC(CO)[C@@H](O)[C@@H]1O (some centres not stated) do in these assays?
ALDH1A1 block: -4%; HPGD inh: -3%; GoLoco inh red: -3%; HTT cytoprotect: -322%

What do the screens show for `CC(C)CN1CC2(CCN(C(=O)c3cccc(F)c3)CC2)C1`?
ALDH1A1 block: -5%; HPGD inh: -12%; GoLoco inh red: 3%; HTT cytoprotect: -18%

Results for Cn1cccc1C(=O)N1CCC2(CC1)CN(c1ccncc1)C2 ?
ALDH1A1 block: 2%; HPGD inh: -6%; GoLoco inh red: 3%; HTT cytoprotect: 25%

How did O=c1c2ccccc2c(C=NC2CCS(=O)(=O)C2)c(O)n1-c1ccccc1 (configuration not stated) do in these assays?
ALDH1A1 block: 18µM*; HPGD inh: -11%; GoLoco inh red: 6%; HTT cytoprotect: -12%[0.074 µM]; PNC assembly inh: -25; HttQ103 aggreg: -2%

What do the screens show for `S=c1[nH]nc(-c2ccc(Cl)cc2)n1/N=C/C=C/c1ccco1`?
GoLoco inh red: 8%; HTT cytoprotect: 5%[10 µM]; HttQ103 aggreg: 24%[9.22 µM]

How did CNC(=O)COC(=O)c1ccc(Cl)c(S(N)(=O)=O)c1 do in these assays?
GoLoco inh red: 1%; HTT cytoprotect: 1%[10 µM]; HttQ103 aggreg: -6%[9.22 µM]

What do the screens show for `O=C(NNC(=S)NCc1ccc(Cl)cc1)c1ccc(Br)o1`?
ALDH1A1 block: -1%; GoLoco inh red: 6%; HTT cytoprotect: 5%[10 µM]; HttQ103 aggreg: -5%[9.22 µM]

What do the screens show for `NC(CSCC(=O)O)C(=O)O` (configuration not stated)?
ALDH1A1 block: 10%; HPGD inh: -9%; GoLoco inh red: -6%; HTT cytoprotect: -41%; HttQ103 aggreg: 5%

What do the screens show for `NNC(=O)c1sc2cc(C(F)(F)F)cnc2c1-c1ccccn1`?
ALDH1A1 block: 7.1µM*; GoLoco inh red: 8%; HTT cytoprotect: -6%[10 µM]; HttQ103 aggreg: 1%[9.22 µM]

How did COc1ccccc1/C=C/C=N/n1c(-c2ccc(Cl)cc2)n[nH]c1=S do in these assays?
ALDH1A1 block: 11µM*; GoLoco inh red: 1%; HTT cytoprotect: -16%[10 µM]; HttQ103 aggreg: -6%[9.22 µM]

Results for Cc1cccc(-n2c(SCC(=O)N3CC(=O)Nc4ccccc43)nc3ccccc3c2=O)c1C ?
ALDH1A1 block: -8%; HPGD inh: -27%; GoLoco inh red: -20%; HTT cytoprotect: 0.89µM*; PNC assembly inh: inconclusive; HttQ103 aggreg: inconclusive

What do the screens show for `CC(C)CCN1C(=O)CC(NNC(=O)c2ccc(S(=O)(=O)N3CCCC3)cc2)C1=O` (configuration not stated)?
ALDH1A1 block: 13µM*; GoLoco inh red: 7%; HTT cytoprotect: 1%[10 µM]; HttQ103 aggreg: -13%[9.22 µM]

Results for COc1cc2nc(CN(C)Cc3ccc(OC)c(OC)c3OC)[nH]c(=O)c2cc1OC ?
ALDH1A1 block: -3%; GoLoco inh red: 0%; HTT cytoprotect: -97%; HttQ103 aggreg: 15%

What do the screens show for `CC(=Nc1ccccc1)C1=C(O)CSC1=O`?
ALDH1A1 block: 25µM*; HPGD inh: -18%; GoLoco inh red: 14%; HTT cytoprotect: 7%; PNC assembly inh: -12; HttQ103 aggreg: 4%[9.22 µM]

What do the screens show for `CC(=O)c1ccc[nH]1`?
ALDH1A1 block: 1%; HPGD inh: -8%; GoLoco inh red: -1%

How did CCCCNC(=S)Nc1ccc2cn[nH]c2c1 do in these assays?
ALDH1A1 block: -1%; HPGD inh: -12%; GoLoco inh red: 3%; HTT cytoprotect: -12%[10 µM]; PNC assembly inh: -84*; HttQ103 aggreg: -17%

What do the screens show for `O=C(Nc1cccnc1)c1cccc(S(=O)(=O)N2CCCCC2)c1`?
ALDH1A1 block: 2%; GoLoco inh red: 5%; HTT cytoprotect: -3%[10 µM]; HttQ103 aggreg: -13%[9.22 µM]

Results for CC(=O)N1CC[n+]2c(-c3ccc(Cl)cc3)csc21 ?
ALDH1A1 block: inconclusive; HPGD inh: 18µM*; GoLoco inh red: -8%; PNC assembly inh: -26; HttQ103 aggreg: 29%

Results for ClC1(Cl)CC1Cn1cnc2ccccc21 (configuration not stated) ?
ALDH1A1 block: -8%; GoLoco inh red: 9%; HTT cytoprotect: -33%; HttQ103 aggreg: -20%

Results for c1ccc(Cn2nnnc2CN2CCN(c3ncccn3)CC2)cc1 ?
ALDH1A1 block: 11µM*; HPGD inh: -3%; GoLoco inh red: -3%; HTT cytoprotect: -9%[10 µM]; PNC assembly inh: -21; HttQ103 aggreg: -3%

How did COc1cc(CNc2ccc(N3CCOCC3)cc2)cc(Br)c1OC do in these assays?
ALDH1A1 block: inconclusive; GoLoco inh red: -15%; HTT cytoprotect: 6%; HttQ103 aggreg: 0%

How did Cc1ccc(N/C=C(\[N+](=O)[O-])S(=O)(=O)c2ccccc2)cc1 do in these assays?
ALDH1A1 block: inconclusive; GoLoco inh red: 4%; HTT cytoprotect: -44%; HttQ103 aggreg: -6%

How did Cc1cc(C(=O)NCCC2=CCCCC2)ccc1[N+](=O)[O-] do in these assays?
ALDH1A1 block: 25µM*; GoLoco inh red: 4%; HTT cytoprotect: -3%[10 µM]; HttQ103 aggreg: -18%[9.22 µM]

Screens deposited in PubChem by National Center for Advancing Translational Sciences (NCATS).
